Test results as given in PubChem BioAssay AID2781 (National Center for Advancing Translational Sciences (NCATS), 2010).
Calls of active or inactive are those of the source.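 Rule for the calls: active = compound whose NMR saturation transfer difference test with menin is positive, showing direct binding to the protein; inactive = the rest.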

Molecular target: Menin (Homo sapiens) (UniProt O00255)
Assay: Confirmation of Inhibitors Targeting the Menin-MLL Interaction in MLL Related Leukemias: NMR spectroscopy to verify direct binding of compounds to menin
Conditions: purified menin, NMR STD binding, 100 uM
Excerpt: qHTS Assay for Inhibitors Targeting the Menin-MLL Interaction in MLL Related Leukemias NIH Chemical Genomics Center [NCGC] NIH Molecular Libraries Probe Centers Network [MLPCN] MLPCN Grant: MH084875-01A1 Assay Submitter (PI): Jolanta Grembecka, Tomasz Cierpicki, University of Virginia Translocations of the MLL (Mixed Lineage Leukemia) gene are frequently found in human leukemias affecting both children and adults. Fusion of MLL to one of more than 60 genes results in generation of oncogenic proteins upregulating Hox genes, which are vital to blood cell development. Patients harboring fusion of the MLL gene suffer from aggressive leukemias and respond poorly to available therapies. All of the oncogenic fusion proteins have a preserved N-terminal fragment of MLL that has been identified to interact with menin. It has been recently discovered that association with menin is critical to the leukemogenic activity of the MLL fusion oncoproteins. Selective targeting of the menin-MLL interaction could provide an attractive therapeutic approach to develop novel drugs for MLL-related leukemias. Small molecules blocking the menin-MLL interaction should reverse the oncogenic potential of MLL fusion proteins. We have developed and optimized a fluorescence polarization-based assay for the identification of Menin-MLL inhibitors. The assay was run employing two different MLL-derived peptides. […]

Menin (Homo sapiens), sequence (O00255 whole entry, looked up): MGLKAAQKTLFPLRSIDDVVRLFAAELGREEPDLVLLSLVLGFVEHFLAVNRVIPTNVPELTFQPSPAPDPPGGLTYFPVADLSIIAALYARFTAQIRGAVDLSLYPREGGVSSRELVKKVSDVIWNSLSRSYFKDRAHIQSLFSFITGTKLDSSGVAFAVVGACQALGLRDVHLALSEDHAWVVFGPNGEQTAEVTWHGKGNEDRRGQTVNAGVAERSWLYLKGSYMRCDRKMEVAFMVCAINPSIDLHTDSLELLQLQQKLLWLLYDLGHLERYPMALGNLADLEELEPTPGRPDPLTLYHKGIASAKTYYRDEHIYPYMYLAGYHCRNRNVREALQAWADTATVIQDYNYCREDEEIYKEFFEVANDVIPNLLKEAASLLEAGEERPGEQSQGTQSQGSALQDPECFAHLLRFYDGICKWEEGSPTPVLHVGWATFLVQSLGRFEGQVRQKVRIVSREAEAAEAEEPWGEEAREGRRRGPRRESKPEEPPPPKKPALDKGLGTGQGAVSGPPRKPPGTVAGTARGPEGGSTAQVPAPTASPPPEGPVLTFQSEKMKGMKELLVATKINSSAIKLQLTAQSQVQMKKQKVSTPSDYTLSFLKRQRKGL

## c1cc2cc(c1)C[n+]1ccc(c3ccccc31)NCc1ccc(cc1)CNc1cc[n+](c3ccccc13)C2
  outcome: inactive; negative

## CCCCn1c(=O)c(C(=O)Nc2ccsc2C(=O)OC)c(O)c2ccccc21
  outcome: inactive; negative
